# Compounds without any hit were thinned out: in the full panel of roughly 83,000, 20% have a hit.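 Percent growth is the endpoint: 0 to 100 indicates growth inhibition (40 means 60% inhibition), 0 means no net growth, and negative values indicate cell death.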 Activity calls are given as the source filed them. The calls were made as follows: active = growth percent below 10; inactive = the rest.
# Test system: OVCAR-5 ovarian
# Test: NCI-60 one-dose screen, 48 h (100 = growth as untreated, 0 = no growth, -100 = all killed)
# Details: 10 µM unless noted
row,SMILES,growth
1,C=CC(=O)Nc1ccc2ncnc(Nc3cccc(NS(=O)(=O)CCC)c3Cl)c2c1,36.2% (inactive)
2,COc1ccccc1/C=C/C1=C(C)CCC(c2ccccc2OC)C1C (stereo not given),28.9% (inactive)
3,CN(C)CCOc1nc2c3cc([N+](=O)[O-])ccc3nn2c2ccccc12,58.6% (inactive)
4,COc1ccc(-c2nc(SCCC(C)C)nc(N/N=C(/C)c3ccc(N)cc3)c2C#N)cc1,93.7% (inactive)
5,O=C(c1ccccc1)[C@@H](c1ccccc1)[C@]1(O)C(=O)Nc2ccccc21,82.1% (inactive)
6,CCOC(=O)C1=C(c2ccccc2)N=C2SC=C(c3cccc([N+](=O)[O-])c3)N2C1c1ccc(O)cc1 (stereo not given),100% (inactive)
7,Cn1nc(-c2ccc(Cl)cc2)nc2c(=O)n(C)c(=O)nc1-2,-89.1% (active)
8,COC1CC(O)C2=C(CC3C(/C(C)=C\CC=C(C)C)CCC3(C)O2)C1=O (stereo not given),114% (inactive)
9,COc1cc(C(=O)/C=C/c2c(-c3cccs3)nc3sc(C)cn23)cc(OC)c1OC,56.9% (inactive)
10,CSc1nc(N)c2c(n1)NC(c1ccccc1)C1CCc3ccccc3C1=N2 (stereo not given),121% (inactive)
11,COC(=O)c1c(C)nc(C)c2c1C(=O)C(Br)=C(NCCCCO)C2=O,101% (inactive)
12,COc1ccc(S(=O)(=O)Oc2ccc(-c3sc4cc(OS(=O)(=O)c5ccc(OC)cc5)ccc4c3C(=O)c3ccc(OCCN4CCCCC4)cc3)cc2)cc1,95.7% (inactive)
13,C=C(c1ccc(C(=O)O)c(F)c1)c1cc2c(cc1C)C(C)(C)C=CC2(C)C,111% (inactive)
14,COc1cc(C2=Nc3c(N)nc(N)nc3NC(c3cccc(Nc4ccnc5cc(C(F)(F)F)ccc45)c3)C2)cc(OC)c1OC (stereo not given),129% (inactive)

# Test system: OVCAR-4 ovarian
# Test: as above
# Details: 10 µM unless noted
row,SMILES,growth
1,CN1CCN(CCCNC(=O)c2c3c(n4ccccc24)C(=O)c2ncccc2C3=O)CC1,-100% (active)
2,CN1CCN(CC(=O)N(C)c2ccc(N=C(c3ccccc3)c3c(O)[nH]c4ccc([N+](=O)[O-])cc34)cc2)CC1,57.7% (inactive)
3,CCCCCCCCNc1ncnc2c1ncn2Cc1nnc2c3ccccc3c(Cl)nn12,42.9% (inactive)
4,CC/C(=C(/c1ccc(Cl)cc1)c1ccc(OCCCN(C)C)cc1)c1ccc(OC)cc1,86.6% (inactive)
5,CCN(CC)CCCNC(=O)c1c2c(n3ccccc13)C(=O)c1ncccc1C2=O,-83.4% (active)
6,CCCn1cnc2c(c1=N)C(c1ccc(Cl)cc1)c1sc3c(F)cccc3c1O2 (stereo not given),66.2% (inactive)
7,Cc1ccc(C23CCC(=O)N2CCc2cncn23)cc1 (stereo not given),108% (inactive)
8,O=C(COc1ccc(/C=C2\Oc3ccccc3C2=O)cc1)Nc1nccs1,90.3% (inactive)
9,Cc1c(C(=O)C(SC(=S)N2CCOCC2)SC(=S)N2CCOCC2)nnn1-c1ccc([N+](=O)[O-])cc1,109% (inactive)
10,O=[N+]([O-])c1ccc(Oc2cccc3c(Oc4ccc([N+](=O)[O-])cc4[N+](=O)[O-])cccc23)c([N+](=O)[O-])c1,87.8% (inactive)
11,CN(C)CCOc1ccc(/C(=C(/CCCCCCCCCC[P+](c2ccccc2)(c2ccccc2)c2ccccc2)c2ccccc2)c2ccccc2)cc1,-81.6% (active)
12,CC1(C)CC[C@]2(CO)CC[C@]3(C)C(=CC[C@@H]4[C@@]5(C)CCNCC(C)(C)[C@@H]5CC[C@]43C)[C@@H]2C1,81% (inactive)
13,O=c1oc2ccccc2cc1-c1nn(-c2ccccc2)cc1/C=N/Nc1nc(-c2ccccc2)c(N=Nc2ccccc2)s1,84.7% (inactive)
14,COc1cc(/C=C2\CN(S(=O)(=O)c3ccc(C)cc3)C/C(=C\c3cc(CN4CCCC4)c(O)c(OC)c3)C2=O)cc(CN2CCCC2)c1O,12.1% (inactive)
15,Nc1ccc(Cl)c2c(=O)c3ccccc3[nH]c12,53.8% (inactive)
16,COC(=O)c1sc(-c2ccc(C)cc2)cc1O,91.5% (inactive)
17,CCOC(=O)CSc1nc2sc3c(c2c(=O)n1-c1ccccc1)CCCCC3,116% (inactive)
18,O=C1NCCS(=O)(=O)/C1=C\C=C\c1cccc(C(F)(F)F)c1,53.4% (inactive)
19,COc1cc(/C=C2\C(=O)N(CCOc3cc(O)c4c(=O)cc(-c5ccccc5)oc4c3)c3ccccc32)cc(OC)c1O,82.3% (inactive)
20,CNC1=C([N+](=O)[O-])C(c2ccc(OC)cc2)C(C#N)=C(c2ccc[nH]2)O1 (stereo not given),92.8% (inactive)
21,COc1cccc2cc(N(C)c3ncnc4ccccc34)ccc12,34.7% (inactive)

# From PubChem BioAssay (NCI)
